High-throughput results: PubChem, NMMLSC
RGS7-Gao = human RGS7-Galphao interaction regulation. Multiplexed bead flow cytometry, RGS7-Galphao binding; actives lie on both sides. binding response (% of control), % at 10 µM. actives 0.35% (n = 220,000). AID 1439; in the data active = binding response below about 49% or above about 150%; inconclusive = no clear call, values can overlap the other calls; inactive = in between;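 also: fluorescent Galphao held in activated GDP-AlF4 state binding bead-coupled RGS7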
Target sequence (P09471 whole entry, looked up): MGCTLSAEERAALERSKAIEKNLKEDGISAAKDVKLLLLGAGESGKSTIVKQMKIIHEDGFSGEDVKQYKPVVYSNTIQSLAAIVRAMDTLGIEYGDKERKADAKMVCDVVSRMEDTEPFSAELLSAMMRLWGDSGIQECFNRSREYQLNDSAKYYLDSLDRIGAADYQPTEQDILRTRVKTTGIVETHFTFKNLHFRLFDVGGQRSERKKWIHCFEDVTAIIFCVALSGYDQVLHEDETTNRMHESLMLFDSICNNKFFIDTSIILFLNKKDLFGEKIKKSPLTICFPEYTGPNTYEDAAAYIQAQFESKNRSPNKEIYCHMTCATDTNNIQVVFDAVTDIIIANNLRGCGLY
RGS8-Gao reg = modulates binding of RGS8 to human Galphao. P09471. multiplexed bead flow cytometry; actives lie on both sides. response (percent of control binding), % at 10 µM. actives 0.34% (n = 220,000). AID 1423; in the data active = response below about 60% or above about 140%; inactive = in between;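 also: Galphao activated as the GDP aluminium fluoride complex binding bead-coupled RGS8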
RGS16-Gao HTS = RGS16-Galphao interaction regulator (human). O15492+P09471. bead-based flow cytometry RGS16-Galphao binding, fluorescence; actives lie on both sides. binding response (% of control), % at 10 µM. actives 0.38% (n = 220,000). AID 1441; call rule not given here;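 also: Galphao activated by GDP with aluminum fluoride before binding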
Target sequence (O15492 whole entry, looked up): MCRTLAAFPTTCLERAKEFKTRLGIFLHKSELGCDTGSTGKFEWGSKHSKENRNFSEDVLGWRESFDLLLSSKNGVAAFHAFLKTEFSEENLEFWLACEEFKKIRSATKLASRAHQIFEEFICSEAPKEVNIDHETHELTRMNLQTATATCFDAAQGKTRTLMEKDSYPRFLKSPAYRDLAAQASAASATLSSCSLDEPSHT
Target sequence (P09471 whole entry, looked up): as the sequence (P09471 whole entry, looked up) above
GSH fluor = GSH bead compound fluorescence profile. GSH beads flow cytometry, compound fluorescence 488/530 nm; active compounds read high. fluorescence (KMESF) at 10 µM. actives 0.25% (n = 190,000). AID 1776; in the data active = fluorescence above about 89;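 also: glutathione beads carrying GST-tagged Bcl family fusion proteins plus one bare bead set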
Avidin fluor = avidin bead compound fluorescence profile | fluorescence (KMESF) at 10 µM | AID 1775 | Avidin beads, compound fluorescence 488/530 nm, flow cytometry; active compounds read high | actives 0.38% (n = 220,000); in the data active = fluorescence above about 47
RGS4-Gao reg = modulates binding of RGS4 to human Galphao | Multiplexed bead flow cytometry; actives lie on both sides | AID 1415 | actives 0.33% (n = 220,000) | binding response (% of control), % at 10 µM | P09471; in the data active = binding response below about 49% or above about 150%; inactive = in between;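 also: fluorescent Galphao activated with aluminum fluoride binding bead-coupled RGS4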
Large screens that a line does not name were inactive; [ ] = another dose, or the depositor's remark. Most compounds without a hit are left out; they make up all but 1.2% or so of the library.

Cc1ccc(-c2nn(CC(=O)NCc3cc(-c4nn(C)c(=O)c5ccccc45)ccc3C)c(=O)c3ccccc23)cc1	RGS7-Gao active[activator], RGS8-Gao reg 209[activator], Avidin fluor 487, RGS4-Gao reg active[activator]
COc1ccc(Cn2c(=O)[nH]c3cc(C(=O)NCc4ccc5c(c4)OCO5)ccc3c2=O)cc1	Avidin fluor 65
O=C1CCC(C(=O)OCC(=O)c2ccccc2)N1 (configuration not stated)	none
CC[n+]1c(/C=C/Nc2ccccc2)sc2ccccc21	none
Cc1ccc(S(=O)(=O)N(C)Cc2nc(-c3ccncc3)no2)cc1	Avidin fluor 50
COc1ccc(OCC(=O)Nc2ccccc2OC(F)F)cc1	none
Cc1ccc2c(c1)CCCN2C(=O)c1ccncc1	Avidin fluor 131
C=CCn1c(SCC(=O)c2ccc(O)c(O)c2)nnc1-c1ccccc1OC	GSH fluor 247
O=C1CSC(=S)N1c1cccnc1	GSH fluor 266
O=C(NCCN1CCOCC1)c1cc2sccc2n1Cc1ccc(Cl)cc1	Avidin fluor 52
NS(=O)(=O)c1ccc(CNC(=O)c2cc(-c3ccccn3)nc3ccc(Cl)cc23)cc1	none
O=c1c(-c2ccnn2-c2ccccc2F)cnc2n1CCS2	GSH fluor 249
O=C1c2ccccc2C(=O)N1CC1CCCO1 (configuration not stated)	none
Cc1noc(C)c1S(=O)(=O)N1CCCC(C(=O)c2cccc(OC(C)C)c2)C1 (configuration not stated)	none
CCn1c(SCC(=O)C(C)(C)C)nnc1-c1ccccn1	none
CCc1ccc(C(=O)CN2CCSC2=N)cc1	none
CCn1c(CSc2nc3ccccc3s2)nnc1SCC(=O)c1ccc(O)c(O)c1	GSH fluor 268
Cc1ccc(-c2ccc(CCC(=O)O)n2Cc2ccco2)cc1	Avidin fluor 49
O=C(CSc1nc(O)cc(=O)n1C1CCCC1)Nc1cccc(Cl)c1Cl	none
Cc1ccc(C(=O)NC2c3ccccc3-c3ccccc32)cc1	Avidin fluor 60
OC(CSc1c(Cl)cccc1Cl)CN1CCN(c2ccccc2F)CC1 (configuration not stated)	none
CC(=O)Nc1nonc1-c1nc2ccccc2n1CC1CC1	Avidin fluor 57
Nc1ccccc1CNc1nc(NCCO)nc2c1ncn2CCN1CCOCC1	RGS7-Gao inconclusive (no result: GSH fluor)
Cc1ccccc1N/C(SCc1ccc(Cl)cc1)=C(/C#N)C(=O)NCc1ccco1	Avidin fluor 115
CCOC(=O)CCC(=O)NCc1ccc2c(c1)cc(C)n2C	Avidin fluor 53
CC1C(=O)CCC1(C(=O)O)c1ccccc1 (configuration not stated)	Avidin fluor 49
COC(=O)c1cccc(NC(=O)c2nn(C)c(=O)c3ccccc23)c1	GSH fluor 185
CS/C(N)=N/S(=O)(=O)c1ccc(NC(C)=O)cc1	RGS7-Gao inconclusive, Avidin fluor 75 (no result: GSH fluor)
CC12CCC(C(=Nc3ccc(N=C4C(=O)C5(C)CCC4C5(C)C)cc3)C1=O)C2(C)C	RGS7-Gao inconclusive, Avidin fluor 57 (no result: GSH fluor)
CCOc1ccc(CC(=O)NNC(=O)NC2CCCCC2)cc1	none
COC(=O)c1c(C)oc(C)c1S(=O)(=O)NCc1ccco1	RGS7-Gao inconclusive (no result: GSH fluor)
CC(NC(=O)COc1ccc(N(C)S(=O)(=O)c2ccccc2)cc1)c1ccccc1 (configuration not stated)	RGS7-Gao inconclusive
C=CCN1C(=O)S/C(=C\c2ccc3c(c2)n(C)c(=O)n3C)C1=O	none
Cc1ccc(N2C(=O)C3CCC(C)(C2=O)C3(C)C)cc1 (configuration not stated)	RGS7-Gao inconclusive (no result: GSH fluor)
CCCCSc1ncc(C(=O)OCC)c(N)n1	GSH fluor 129
CC(=O)OCC(=O)Nc1ccc([N+](=O)[O-])cc1Cl	none
CCOC(=O)c1ccc[n+](CC(=O)c2ccc(OC)cc2)c1	none
C=CCN1C(=O)S/C(=C/c2ccsc2)C1=O	GSH fluor 108
O=P(CCCCCCCCCP(=O)(c1ccccc1)c1ccccc1)(c1ccccc1)c1ccccc1	none
COc1ccc(-c2nnn(CCc3nn[nH]n3)n2)cc1OC	none
Cc1ccc(NC(=O)CCCSc2ccccc2)cc1S(=O)(=O)N1CCOCC1	Avidin fluor 101
CCCCn1c(SCC(=O)N2CC(C)CC(C)C2)nc2cc(S(N)(=O)=O)ccc21 (configuration not stated)	GSH fluor 262
S=c1[nH]nc(-c2ccc(Cl)cc2)n1/N=C/C=C/c1ccco1	RGS7-Gao inconclusive (no result: GSH fluor)
CCOc1ccc(/C(O)=C2\C(=O)C(=O)N(c3cc(C)on3)C2c2ccccc2OC)cc1 (configuration not stated)	Avidin fluor 76
Cc1cc2cc(C)c3nnc(SCC(=O)N4CCc5ccccc54)n3c2cc1C	RGS7-Gao 14.4, RGS8-Gao reg 12.3, RGS16-Gao HTS 1.3, RGS4-Gao reg 21.6
COc1ccc(C(Nc2ccc(S(=O)(=O)NCC3CCCO3)cc2)C(=O)NC(C)(C)C)cc1OC (configuration not stated)	none
CC1(C)Oc2ccc3ccc(=O)oc3c2-c2cnoc21	Avidin fluor 56
Cc1c(NC(=O)c2cccs2)cccc1C(=O)O	none
COc1ccc(/C=N/n2c(C)cc(C)c(C(N)=O)c2=O)cc1	GSH fluor 255
C=CCN1C(=O)C2(NNc3ccccc3O2)c2ccccc21 (configuration not stated)	none
Cc1cc(C)n(-c2cc(N3CCN(C(=O)c4cccc(Br)c4)CC3)ccc2[N+](=O)[O-])n1	none
Cc1sc2ncnc(OCC(=O)NC3CCS(=O)(=O)C3)c2c1C (configuration not stated)	RGS7-Gao inconclusive (no result: GSH fluor)
CCC(=O)N1CCc2cc(Br)cc(S(=O)(=O)CCC(=O)NCc3ccco3)c21	Avidin fluor 51
CSc1ccc(CN2C(=O)NC3(CCCCC3)C2=O)cc1	RGS7-Gao inconclusive
CN1CCN(Cc2cc(=O)oc3ccc(Cl)cc23)CC1	none
COc1ccc(C(=O)Nc2c(Cl)cc(Cl)cc2C(=O)N2CCOCC2)cc1	none
Cc1ccc(C)c(/C=N/Nc2nc3ccccc3c(=O)n2O)c1	RGS7-Gao inconclusive (no result: GSH fluor)
CCn1nc(NC(=O)c2cccs2)c2cc3ccccc3nc21	none
COCCCn1c(SCC(=O)Nc2ccc(C(C)=O)cc2)nc2ccccc2c1=O	GSH fluor 259
Cc1cc(S(=O)(=O)NCc2ccc(N3CCN(C)CC3)cc2)c(C)s1	RGS7-Gao inconclusive (no result: GSH fluor)
Cc1csc(/C(=N/OC(=O)c2ccco2)C(N)=O)n1	RGS7-Gao inconclusive (no result: GSH fluor)
CCOC(=O)Cc1csc(NC(=O)COc2cc(C)cc(C)c2)n1	none
